From PubChem BioAssay AID1852 (Sanford-Burnham Center for Chemical Genomics, 2009)
Out of some 2,500 compounds screened, about 1,100 (44%) were called active.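 The calls were made as follows: active = inhibition above 50% at 4 µM in the single-point screen; inactive = inhibition of 50% or less.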 The set was probably picked from earlier hits. This is one part of the list.

Assay: blockers of TNF-a NF-kB luciferase induction – cell-based, HEK293T NF-kB-Luc, luminescence, selectivity assay for NOD1/NOD2 signaling inhibitor project, primary screen (AID 1852)
Details: TNF-a induced, 14 h, at 4 µM, hits give high values

inhibition, inactive:
COc1ccc(/C=c2/sc3nc(-c4ccccc4)c(-c4ccccc4)n3c2=O)cc1 -25.7%
CSc1ncccc1C(=O)N1CCN(S(=O)(=O)c2cc(C)ccc2C)CC1 -21.1%
FC(F)(F)c1cc(Sc2ccccc2)nc(-c2ccccn2)n1 -4.1%
S=C(Nc1ccc(Cl)c(Cl)c1)NC1CCCCC1 44.7%
O=c1[nH]c(CCl)nc2cc(-c3ccc(F)cc3)sc12 28.3%
CC(=O)NC(c1ccco1)c1ccc2cccnc2c1O (stereo not drawn) 26.6%
O=C(N/N=C/c1cccs1)c1n[nH]c2c1CCCC2 1.7%
O=[N+]([O-])c1nn(-c2ccc3c(c2)OCCO3)n(O)c1=Nc1ccccc1 38%
CN(C(=O)C(C)(C)C)c1ccc(OCC(=O)N2CCc3ccccc3C2)cc1 41.9%
CN(Cc1ccc(Cl)cc1)C(=O)CCl 9.6%
Cn1c(=O)[nH]c(=O)c2c1nc(N1CCC(Cc3ccccc3)CC1)n2Cc1ccccc1 41.2%
Cc1ccc(S(=O)Cc2ccc(C(=O)N3CCN(C4CCCCC4)CC3)o2)cc1 (stereo not drawn) -23.1%
O=C(Cc1cc(C(=O)O)c2ccccc2n1)Nc1ccccc1 -8.7%
Brc1cccc(CSc2nnc(-c3ccncc3)o2)c1 44.3%
COc1cc2ncnc(NCc3ccc(C)cc3)c2cc1OC 0.3%
Cc1c(CCC(=O)O)c(=O)oc2cc3oc4c(c3cc12)CCCC4 48.7%
CC1CCc2c(sc(NC(=O)/C=C/c3cccs3)c2C(=O)O)C1 (stereo not drawn) 31.1%
O=C(OCC(=O)N1CCOCC1)c1ccccc1Br 0.9%
O=[N+]([O-])c1ccc(NC(=S)NCCc2ccc(F)cc2)cc1 18.3%
CCOC(=O)c1ccc(NC(=O)C2CCCN(S(=O)(=O)c3ccc(F)cc3)C2)cc1 (stereo not drawn) -6.1%
O=C(Nc1ccc([N+](=O)[O-])cc1)Nc1ccc(Cl)cc1F 12.9%
O=C(CCl)NC(Cc1ccccc1)c1ccccc1 (stereo not drawn) 21.3%
COc1cc([N+](=O)[O-])cc2sc(NC(=O)c3c(F)cccc3F)nc12 16.4%
COc1cc(C(=O)Nc2scc(-c3ccc(Br)cc3)c2C(=O)O)cc(OC)c1OC 21.5%
COC(=O)c1ccc2c(=O)[nH]c(CCl)nc2c1 43.1%
CC(=O)N1CCCc2cc(S(=O)(=O)N3CCCC(C(=O)N4CCN(c5cc(C)ccc5C)CC4)C3)ccc21 (stereo not drawn) 45.4%
O=CN1CCN(c2c([N+](=O)[O-])c(=O)oc3ccccc23)CC1 -17%
CC(=O)NCCC(=O)N1CCc2c([nH]c3ccccc23)C1c1cccc(Cl)c1 (stereo not drawn) 6.2%
Cc1ccc(/C=C2\SC(=S)N(C(Cc3ccccc3)C(=O)O)C2=O)cc1 (stereo not drawn) 25.1%
O=C(O)CSc1ncnc2sc3c(c12)CCCC3 31.1%
Cc1cccc(-n2[nH]c3c4c(ccc3c2=O)C(=O)c2ccccc2C4=O)c1 37.6%
Cc1ccc(CN2CCN(C(=O)c3cccc4ccccc34)CC2)cc1 12.3%
Cc1cc(C(=O)COc2cccnc2[N+](=O)[O-])c(C)n1Cc1ccco1 -11%
Cc1csc2ncnc(NC3CCN(Cc4ccccc4)CC3)c12 32.1%
CCSc1nnc(Cc2cc(=O)[nH]c(=O)[nH]2)n1-c1cc(C)ccc1C 16.9%
COC(=O)c1ccc2c(c1O)C(=O)c1ccccc1C2=O -53.2%
CC(C)Cn1c(N)c(C(=O)COC(=O)CC23CC4CC(CC(C4)C2)C3)c(=O)n(C)c1=O 26.6%
O=C(Nc1ccc(Oc2cccc(C(F)(F)F)c2)nc1)c1cccs1 49.2%
COc1c(C)cc(C(=O)C2CCCN(C(=O)CCc3scnc3C)C2)cc1C (stereo not drawn) 27.3%
Cc1ccnc(NC(=O)Cc2ccc(-c3ccccc3)cc2)c1 48.8%
O=C(N/N=C/c1ccc[nH]1)c1cc(-c2ccc(Cl)cc2)nc2ccccc12 3.4%
COc1ccc(CN(C)Cc2nc(Cc3cccc(F)c3)no2)c2cccnc12 48.3%
Clc1cccc(Cl)c1CON/C=N/c1ncnc2sccc12 15.1%
CN(C)S(=O)(=O)Oc1cccc(C(=O)Nc2ccc(Cl)c(Cl)c2)c1 -28.2%
Cc1ccc(NC(=O)COc2ccc(/C=C3/SC(=Nc4ccccc4)N(Cc4cccnc4)C3=O)cc2)cc1 14.5%
CC(C)c1ccc(-c2csc(NC(=O)c3cccs3)c2C(=O)O)cc1 16.6%
CCn1nc(C)c(NC(=O)/C=C/c2ccc(OC)c(COc3ccc(Br)cc3)c2)c1C 38.5%
CCOC(=O)C1CCN(S(=O)(=O)c2ccc3c(c2)N(C(C)=O)CC(C)S3)CC1 (stereo not drawn) 5.4%
CCOc1ccc(NS(=O)(=O)c2cc(Cl)ccc2OC)cc1 10.6%
COc1ccc(C(=O)Nc2nnc(S(=O)(=O)N(C)Cc3ccc(F)cc3)s2)cc1OC -1%
Cc1ccc(S(=O)(=O)NC(C(=O)N2CCOCCOCCOCC2)C(C)C)cc1 (stereo not drawn) 15.4%

inhibition, active:
c1ccc(N2CCN(c3ncnc4sc5c(c34)CCC5)CC2)cc1 57.1%
COc1ccc(-c2cn[nH]c2-c2ccc(OC)cc2)cc1 63.6%
O=C(Nc1ccc(Oc2ccccc2)cc1)C1CCN(c2c3c(nc4ncnn24)CCC3)CC1 62%
Cc1c(C(=O)Nc2nc3ccccc3[nH]2)oc2ccc(Br)cc12 98.6%
CN(c1ccccc1)S(=O)(=O)c1ccc(C(=O)Nc2nnc(-c3ccc(F)cc3)o2)cc1 95%
Cc1c(C)c2ccc(OCC(=O)Nc3ccc(N4CCC(C)CC4)cc3)cc2oc1=O 94.7%
O=C(Nc1nnc(-c2ccccc2)o1)c1ccc(Cl)cc1 104%
C[C@H]1O[C@@H](O[C@H]2[C@@H](O)C[C@H](O[C@H]3[C@@H](O)C[C@H](O[C@H]4CC[C@@]5(C)[C@H](CC[C@@H]6[C@@H]5C[C@@H](O)[C@]5(C)[C@@H](C7=CC(=O)OC7)CC[C@]65O)C4)O[C@@H]3C)O[C@@H]2C)C[C@H](O)[C@@H]1O 104%
COc1ccc(Cc2[nH]n3c(=O)c(Cl)c(C)nc3c2-c2ccccc2)cc1 106%
Nc1ccc2c(c1)C(=O)C(=O)c1ccccc1-2 97.6%
O=C(Nc1ccccc1)C1=C(c2ccccc2)S(=O)(=O)CCS1(=O)=O 60.9%
CCOc1ccc(NS(=O)(=O)c2ccc3[nH]c(=O)[nH]c3c2)cc1 88.5%
O=C(O)c1cccc(N/N=C/c2cccc3ccccc23)c1 54.1%
O=C(/C=C/c1ccc([N+](=O)[O-])cc1)Nc1cccc(C(=O)Nc2ccccc2C(=O)O)c1 65.5%
CC1CCCCN1S(=O)(=O)c1ccc(C(=O)Nc2nnc(-c3ccccc3Cl)o2)cc1 (stereo not drawn) 97.2%
COc1ccc(CCNc2ncnc3cc(OC)c(OC)cc23)cc1OC 54.8%
O=C(O)CCn1cc(/C=C\C(=O)c2ccc(Cl)cc2)c(-c2cccc(Br)c2)n1 77.2%
COc1ccc(NC(=O)/C(Cl)=C(/Cl)S(=O)Cc2ccc(C)cc2)cn1 (stereo not drawn) 105%
Cc1ccc(-n2nc3c(=O)n(CC(=O)NC(C)CCc4ccccc4)nc(C)c3c2C)cc1 (stereo not drawn) 50%
O=c1c(Cl)c(Cl)cnn1Cc1nnc(-c2ccc(Cl)cc2)o1 51.5%
C/C(=N\Nc1ncnc2sc(C)c(C)c12)c1ccccn1 103%
COc1ccc2[nH]cc(C(=O)CCl)c2c1 102%
CCCCCCCCn1ccc(=N)cc1 62.3%
Cc1ccc(C)c(S(=O)(=O)/N=C2\C=C(NS(=O)(=O)c3ccccc3)C(=O)c3ccccc32)c1 102%
N#C/C(=C(/O)COC(=O)COc1ccc(Cl)cc1)c1nc2ccccc2[nH]1 108%
Cc1ccc2cccc(NS(=O)(=O)c3ccccc3)c2n1 62.8%
Cc1ccc(OCC(=O)c2cc(C)n(-c3ccccc3)c2C)c([N+](=O)[O-])n1 72.3%
COc1ccc(S(=O)(=O)Nc2ccccc2C(=O)Nc2nc(-c3ccc(F)cc3)cs2)cc1OC 81.4%
Cc1ccc(N=Nc2ccc(O)c3ncccc23)cc1C 105%
COc1ccc(NC(=O)CSc2ccc(-c3cccs3)nn2)c(OC)c1 72.8%
CC(=O)n1cc(N(C(=O)CCl)c2ccccc2)c2ccccc21 95.3%
COc1ccccc1OCC(=O)OC/C(O)=C(\C#N)c1nc2ccccc2[nH]1 98.2%
O=C(NC1CCCC1)c1sc(=S)n2c1[nH]c(=O)c1ccccc12 72.6%
COc1ccc(NC(=S)N2CCN(C/C=C/c3ccccc3)CC2)c(OC)c1 57.8%
COc1ccc(-c2nn(-c3ccccc3)cc2/C=N/NC(=O)c2ccc(Br)o2)cc1 94.1%
Cc1ccc(-c2nn(CCC(=O)O)cc2/C=C\C(=O)c2ccc(Br)cc2)cc1 94.7%
O=C(CCS(=O)(=O)c1ccccc1)Nc1cccc(-c2nc3ccccc3s2)c1 59.9%
O=C(NCCCSc1ccccc1)c1cc(Cl)ccc1O 80.1%
O=S(=O)(Nc1nc2ccccc2nc1Nc1ccc(N2CCOCC2)cc1)c1cc(Cl)ccc1Cl 77%
Brc1ccc2ncnc(NCc3ccco3)c2c1 60.4%
COc1ccccc1Nc1nc(-c2sc(NC(=O)c3ccco3)nc2C)cs1 82.3%
CCOc1ccccc1CNC(=O)Cn1nc(C)c2c(C)n(-c3ccc(C)cc3)nc2c1=O 55%
